The text below walks through data of PubChem BioAssay.

Test [1] deals with Plasmodium falciparum Sir2 (PF13_0152, Sir2A). In words: Plasmodium falciparum Sir2A binding compounds – biochemical, small-molecule microarray, 635 nm fluorescence, primary screen (AID 1098).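 Note: score merges spot fluorescence intensity with its signal-to-noise ratio.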 The following applies: fluorescence 635 nm, higher = more signal.
The nature of test [2]: probe aDKK1 binding to arrayed compounds – biochemical, biotinylated probe, 635/667 nm fluorescence, primary screen (AID 1099).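 Note: score merges 667nm spot fluorescence with signal to noise across triplicate slides; reference of the scale not given here.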 The following applies: small-molecule microarray, higher = more signal.
Test [3] can be described thus: probe aCHRDL2 binding to arrayed compounds – biochemical, biotinylated probe, 635/667 nm fluorescence, primary screen (AID 1100). The settings on record: small-molecule microarray, higher = more signal.
Test [4] in a line: change in splice reporter luminescence, either direction, cell-based, HEK293, spliceosome inhibition project, primary screen (AID 1101).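 Note: HEK293 cells carrying a splicing-competent luciferase reporter gene; test concentration not given here.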 The following applies: HEK293 splicing luciferase reporter, 24 h, higher = more signal, called active from +8 up or from −8 down. For orientation: Reporter assays use an easily measured gene product as a stand-in for the process of interest.
Test [5] concerns the target Fibroblast growth factor 10 (Homo sapiens) (UniProt O15520). The experiment in a line: compounds binding fibroblast growth factor 10 – biochemical, small-molecule microarray, 635 nm fluorescence, primary screen (AID 1102). The following applies: FGF10 binding, fluorescence 635 nm, higher = more signal.
The subject of test [6] is glycogen synthase kinase-3 (GSK3A per assay name; protocol says GSK3B). In words: compounds binding glycogen synthase kinase-3 – biochemical, small-molecule microarray, 635 nm fluorescence, GSK3A, primary screen (AID 1103). Note: the record names both GSK3A and GSK3B. The following applies: fluorescence 635 nm, higher = more signal.
The target in test [7] is Epidermal growth factor receptor (Homo sapiens) (UniProt P00533). In words: compounds binding epidermal growth factor receptor – biochemical, small-molecule microarray, 635 nm fluorescence, primary screen (AID 1104).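 Note: score merges 667 nm emission intensity with spot signal to noise over triplicate slides.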 The settings on record: EGFR binding, higher = more signal.
In test [8] the target is Follistatin-related protein 3 (Homo sapiens) (UniProt O95633). In words: compounds binding follistatin-related protein 3 – biochemical, small-molecule microarray, 635 nm fluorescence, primary screen (AID 1105).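 Note: score merges emission near 667 nm and signal to noise per printed spot across three slides.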 The settings on record: FSTL3 binding, higher = more signal.
Test [9] deals with Dickkopf-related protein 1 (Homo sapiens) (UniProt O94907). The experiment in a line: small molecules binding DKK1 protein – biochemical, small-molecule microarray, 635 nm fluorescence scan, primary screen (AID 1106).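 Note: score merges emission near 667 nm with signal to noise over three replicate slides.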 The settings on record: higher = more signal.
In test [10] the test system is Inhibin beta A chain (activin A). The experiment in a line: small molecules binding activin A – biochemical, small-molecule microarray, 635 nm fluorescence scan, primary screen (AID 1107).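 Note: mouse activin A protein probed at 4.33 µg/mL on printed slides; score merges bound-protein fluorescence near 667 nm with spot signal-to-noise.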 The settings on record: INHBA, higher = more signal.

The source made the active and inactive calls.

Epidermal growth factor receptor (Homo sapiens), sequence (P00533 whole entry, looked up): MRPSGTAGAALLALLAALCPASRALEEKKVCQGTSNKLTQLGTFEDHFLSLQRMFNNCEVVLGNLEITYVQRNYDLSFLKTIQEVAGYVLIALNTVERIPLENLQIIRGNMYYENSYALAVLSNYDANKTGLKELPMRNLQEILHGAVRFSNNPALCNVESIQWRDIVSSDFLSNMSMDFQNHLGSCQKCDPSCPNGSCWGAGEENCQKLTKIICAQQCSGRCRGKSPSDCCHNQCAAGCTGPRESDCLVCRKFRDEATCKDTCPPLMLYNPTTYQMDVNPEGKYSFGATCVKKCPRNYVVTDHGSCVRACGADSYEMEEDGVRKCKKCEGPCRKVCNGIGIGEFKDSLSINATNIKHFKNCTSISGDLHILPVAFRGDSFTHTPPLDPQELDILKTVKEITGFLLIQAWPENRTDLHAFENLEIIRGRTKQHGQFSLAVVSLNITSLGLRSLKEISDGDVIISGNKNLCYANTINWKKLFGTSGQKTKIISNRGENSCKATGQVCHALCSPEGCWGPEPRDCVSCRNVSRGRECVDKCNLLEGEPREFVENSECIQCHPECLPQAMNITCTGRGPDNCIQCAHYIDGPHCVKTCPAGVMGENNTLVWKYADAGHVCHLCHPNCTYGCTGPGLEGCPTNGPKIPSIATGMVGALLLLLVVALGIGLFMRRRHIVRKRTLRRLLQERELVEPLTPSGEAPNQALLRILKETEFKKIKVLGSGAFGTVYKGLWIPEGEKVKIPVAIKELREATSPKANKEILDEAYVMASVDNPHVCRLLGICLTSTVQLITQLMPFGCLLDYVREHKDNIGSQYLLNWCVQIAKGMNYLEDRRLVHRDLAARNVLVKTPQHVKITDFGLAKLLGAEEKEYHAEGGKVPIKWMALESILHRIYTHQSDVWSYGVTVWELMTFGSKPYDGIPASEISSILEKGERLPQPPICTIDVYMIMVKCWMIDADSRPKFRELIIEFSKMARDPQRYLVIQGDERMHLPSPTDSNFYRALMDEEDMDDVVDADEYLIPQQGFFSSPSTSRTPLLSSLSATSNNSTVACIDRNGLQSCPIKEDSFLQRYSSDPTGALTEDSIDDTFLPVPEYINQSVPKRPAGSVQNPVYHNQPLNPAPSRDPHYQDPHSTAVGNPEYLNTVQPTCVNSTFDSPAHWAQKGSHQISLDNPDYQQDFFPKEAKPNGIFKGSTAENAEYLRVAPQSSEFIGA
Follistatin-related protein 3 (Homo sapiens), sequence (O95633 whole entry, looked up): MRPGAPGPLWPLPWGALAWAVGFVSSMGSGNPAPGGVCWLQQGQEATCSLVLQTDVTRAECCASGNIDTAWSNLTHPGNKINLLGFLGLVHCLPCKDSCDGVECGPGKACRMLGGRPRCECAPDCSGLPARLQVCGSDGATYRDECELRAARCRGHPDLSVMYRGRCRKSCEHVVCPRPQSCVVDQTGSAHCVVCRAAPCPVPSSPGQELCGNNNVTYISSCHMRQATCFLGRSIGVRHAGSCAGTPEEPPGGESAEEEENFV
Fibroblast growth factor 10 (Homo sapiens), sequence (O15520 whole entry, looked up): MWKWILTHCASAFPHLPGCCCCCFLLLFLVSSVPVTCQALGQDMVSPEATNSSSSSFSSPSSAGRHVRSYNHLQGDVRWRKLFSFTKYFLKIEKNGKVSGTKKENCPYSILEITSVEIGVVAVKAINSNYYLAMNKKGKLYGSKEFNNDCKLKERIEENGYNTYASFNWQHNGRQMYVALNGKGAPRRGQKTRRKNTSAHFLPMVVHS
Dickkopf-related protein 1 (Homo sapiens), sequence (O94907 whole entry, looked up): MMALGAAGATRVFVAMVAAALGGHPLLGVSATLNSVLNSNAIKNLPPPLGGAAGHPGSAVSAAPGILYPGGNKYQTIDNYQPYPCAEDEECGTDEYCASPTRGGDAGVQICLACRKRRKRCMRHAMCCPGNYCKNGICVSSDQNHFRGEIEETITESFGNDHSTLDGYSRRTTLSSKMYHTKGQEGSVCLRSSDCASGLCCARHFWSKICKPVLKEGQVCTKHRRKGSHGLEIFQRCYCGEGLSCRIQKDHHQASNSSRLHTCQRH

For the compound `CCCCN1CC=CC23O[C@@H]4/C=C\CCC(C)OC(=O)C4[C@H]2C(=O)N(C(C)CO)[C@@H]3C1=O` (stereo not given in full), the composite z-score in test [1] is 0.356; in test [2], -0.463; in [3], -0.471; in [5], -0.816; in test [6], -0.937; in [7] it was -0.659. The composite z-score in test [8] is -0.719; in test [9], -0.127; in test [10], 1.19. For the same compound, in [4], the z-score is 1.07 (inactive).
As for `C=C(/C(=C/C[C@H](OC(=O)c1ccncc1)c1ccccc1OCCO)c1cc(C(=O)OC)ccc1OC)C(C)C`, the composite z-score in [1] was 0.748; in test [2], -0.0168; in [3], 0.253; in [5], 1.54; in [6] it was 0.33; in test [7], -0.105. Also, the composite z-score in [8] is 1.1; in [9], 0.599; in test [10], 1.25. Moreover, in test [4], the z-score was -0.361 (inactive).
Turning to `CCCCC(=C=CC[C@@H](O)c1cccc(OCCO)c1)C[C@@H](O)COCc1ccccc1`, the composite z-score in test [1] is 0.377; in [2] it was -0.17; in [3] it was -0.325; in [5], 0.483; in [6] it was 0.0702; in test [7], -1.35. Besides, the composite z-score in [8] was -0.526; in test [9], -0.274; in test [10], 0.211. In addition, the z-score in [4] was -1.21 (inactive).
As for `CC(C)CNC(=O)[C@@H]1c2ccccc2C(=O)N(Cc2ccccc2Cl)[C@H]1c1ccc(CO)cc1`, the composite z-score is 1.29 in test [1]; 0.495 in [2]; 0.959 in test [3]; -0.765 in test [5]; 0.729 in test [6]; -0.519 in test [7]. For the same compound, the composite z-score was -0.644 in test [8], -1.17 in [9] and -0.114 in test [10]. In addition, the z-score in [4] was 0.587 (inactive).
For the compound `COCCOC(=O)N1C(=O)[C@@]2(c3cc(C#CCCO)ccc31)[C@H](C(=O)N1CCc3cc(OC)c(OC)cc3C1)[C@H]1C(=O)O[C@H](c3ccccc3)[C@H](c3ccccc3)N1[C@@H]2c1ccccc1OCCO`, the composite z-score in test [1] is 1.64; in [2], -0.232; in test [3], 0.0036; in [5], 1.42; in [6], 1.29; in [7] it was 0.861. Also, the composite z-score in [8] came to 1.32; in test [9], 0.35; in test [10] it was 0.748. Also, in [4], the z-score is -0.961 (inactive).
As to `C[C@@H](OCc1ccccc1)C1NC(=O)[C@@]23C(=O)N[C@@H](Cc4ccccc4)C2[C@H](C)[C@@]2(C)O[C@H]2C3/C=C/C/C=C\CNC(=O)[C@H](Cc2ccccc2)NC1=O` (stereo not given in full), the composite z-score in test [1] is 0.21; in test [2] it was -0.288; in test [3] it was -0.743; in test [5], 1.35; in [6], 0.297; in [7] it was 0.12. The composite z-score in test [8] was found to be 0.869; in test [9], 0.443; in [10], 1.08. The z-score in test [4] is -0.708 (inactive).
`COCCCNC(=O)[C@@H]1c2ccccc2C(=O)N(C2CCCCC2)[C@H]1c1ccc(CO)cc1`: the composite z-score is 1.2 in [1]; 0.164 in [2]; 0.864 in [3]; -0.779 in [5]; -1.82 in [6]; -1.22 in test [7]. In addition, the results for the composite z-score in [8], in test [9] and in test [10] were -0.849, -1.54 and -0.0501, respectively. Moreover, the z-score in [4] is 0.0373 (inactive).
As for `C=C(/C(=C/C[C@@H](OC(C)=O)c1ccccc1OCCO)c1cc(C(=O)OC)ccc1OC)C(C)C`, the composite z-score in test [1] was 1.08; in test [2], -0.114; in test [3], -0.242; in test [5] it was 0.419; in [6], 0.115; in [7] it was -0.209. Also, the composite z-score in test [8] is -0.0844; in test [9], 0.0006; in [10], 0.772. Besides, the z-score in [4] was 0.314 (inactive).
With `O=C1O[C@H](c2ccccc2)[C@H](c2ccccc2)N2[C@H]1[C@@H](C(=O)NC[C@H](O)c1ccccc1)[C@]1(C(=O)Nc3ccc(C#CCCO)cc31)[C@H]2c1ccccc1OCCO`, the composite z-score is 1.51 in test [1]; -0.232 in [2]; 0.558 in test [3]; 0.458 in [5]; -0.495 in [6]; -0.297 in test [7]. Besides, the figures for the composite z-score in test [8], in [9] and in test [10] were 0.577, -0.515 and 0.205, respectively. In addition, the z-score in [4] was 0.0927 (inactive).
Turning to `CN(C)CCCC[C@@H]1NC(=O)[C@@H]2C[C@H](C(=O)NCCCCCCNC(=O)CS)[C@H](c3cccc(OCCO)c3)N2C1=O`, the composite z-score in test [1] is 1.59; in test [2], 0.0307; in test [3] it was 0.358; in test [5] it was 0.419; in test [6], 0.842; in [7] it was -0.247. The composite z-score was -0.0613 in test [8], 0.735 in test [9] and -0.0529 in [10]. In addition, the z-score in test [4] was -0.162 (inactive).
As for `COCCOC(=O)N1C(=O)[C@@]2(c3cc(C#CC4=CCCCC4)ccc31)[C@H](c1ccc(OCCO)cc1)N1[C@H](c3ccccc3)[C@H](c3ccccc3)OC(=O)[C@H]1[C@@H]2C(=O)N1CCCCCCC1`, the composite z-score in test [1] was 0.959; in test [2], 1.43; in test [3], 1.16; in test [5] it was 1.02; in [6] it was 1.33; in test [7] it was 0.513. Further, the figures for the composite z-score in test [8], in test [9] and in [10] were 1.46, 1.01 and 1.7, respectively. Moreover, the z-score in test [4] is -1.07 (inactive).
